Assay in all cases: NCI-60 one-dose screen, 48 h (100 = growth as untreated, 0 = no growth, -100 = all killed)
Common to all, as to conditions: 10 µM unless noted

Assay [1] relates to HCT-15 colon.
Assay [2] deals with HT29 colon.
In assay [3] the test system is SNB-75 CNS.
Assay [4] deals with SNB-19 CNS.
For assay [5], the system named is U251 CNS.
In assay [6] the test system is PC-3 prostate.
Assay [7] concerns SK-MEL-5 melanoma.
Assay [8] concerns UACC-62 melanoma.
Assay [9] relates to LOX IMVI melanoma.
The test system of assay [10] is SK-MEL-28 melanoma.
Assay [11] has as its system SK-MEL-2 melanoma.
The subject of assay [12] is EKVX NSCLC.
In assay [13] the test system is SN12C renal.
Assay [14] deals with TK-10 renal.
Assay [15] deals with ACHN renal.
In assay [16] the test system is CAKI-1 renal.
Assay [17] concerns A498 renal.
The subject of assay [18] is CCRF-CEM leukemia.
Assay [19] concerns MOLT-4 leukemia.
The subject of assay [20] is UO-31 renal.

Several values for one entry are separate records, joined by “and”; a condition that tells them apart may be missing. Identical values can stand only once. This is part of a sample that, as a whole, favours compounds with a hit. Of some 83,000 tested, about 20% had one in any assay.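 Results are percent growth after 48 hours of single-concentration exposure. 100 means growth as in untreated cells, lower positive values show inhibition; negative values down to -100 show cell death.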 Activity calls are given as the source filed them. The calls were made as follows: active = growth percent below 10; inactive = the rest.

Among the data in PubChem BioAssay (NCI) are growth values, retold here.

Take `CCN(CC)CCCC(C)Nc1cnc(C(=O)Nc2cc(F)cc3cccnc23)cn1` (stereo unspecified): the growth in assay [1] is 24.5% (inactive) and -32.9% (active); in [2], 11.8% (inactive) and 5.33% (active); in assay [3], 65.7% (inactive) and -54.3% (active); in assay [4], 83.1% (inactive) and -87.9% (active); in assay [5], 50.3% (inactive) and -76.1% (active); in assay [6], 61% (inactive) and -52.7% (active). The growth in assay [7] was 70% (inactive) and -92.2% (active); in assay [8], 0.997% (active) and 17.5% (inactive); in [9], 33.3% (inactive) and -48.5% (active); in assay [10] it was 63.2% (inactive) and 22.7% (inactive); in [11], 96.7% (inactive) and 50% (inactive); in [12], 73.3% (inactive) and 19.2% (inactive). Also, the growth was 54.5% (inactive) and 1.53% (active) in assay [13]; 63.7% (inactive) and -48.8% (active) in [14]; 36.6% (inactive) and -2.97% (active) in assay [15]; 36.7% (inactive) and -38.3% (active) in [16]; 63% (inactive) in assay [17]; 19.7% (inactive) and 3.49% (active) in [18]. The growth in assay [19] is 22% (inactive) and 10.4% (inactive).
With `CC(O)(CC(=O)CC(=O)c1ccccc1)c1ccccc1` (stereo unspecified), the growth in assay [1] was 70.2% (inactive) and 69.4% (inactive); in assay [2], 105% (inactive) and 111% (inactive); in assay [3], 92.5% (inactive) and 126% (inactive); in assay [4] it was 95.8% (inactive) and 99.9% (inactive); in assay [5] it was 89.2% (inactive) and 84.3% (inactive); in [6], 80.9% (inactive). Also, the growth was 98.6% (inactive) and 93.6% (inactive) in [7]; 101% (inactive) and 87.9% (inactive) in assay [8]; 110% (inactive) and 82.3% (inactive) in [9]; 99.4% (inactive) and 123% (inactive) in assay [10]; 126% (inactive) and 110% (inactive) in [11]; 103% (inactive) in assay [12]. Besides, the growth in [13] is 99.3% (inactive) and 85.3% (inactive); in assay [14] it was 98.5% (inactive) and 111% (inactive); in assay [15], 94.9% (inactive) and 106% (inactive); in [16], 110% (inactive); in assay [17] it was 79.9% (inactive); in [18], 95.4% (inactive) and 83% (inactive). Besides, the growth in [19] is 87.3% (inactive) and 113% (inactive).
Turning to `O=C(Nc1ccc(Cl)cc1)c1cc2ccccc2cc1O`, the growth was 12.8% (inactive) and 15.8% (inactive) in assay [1]; 94.7% (inactive) and 8.61% (active) in assay [2]; 52.6% (inactive) and 53.1% (inactive) in [3]; 37.7% (inactive) and 29.6% (inactive) in assay [4]; 21.2% (inactive) and -8.1% (active) in assay [5]; 11.5% (inactive) and -13.1% (active) in assay [6]. Besides, the growth was 14% (inactive) and 0.898% (active) in assay [7]; 28.3% (inactive) and 35.1% (inactive) in assay [8]; 37.3% (inactive) and 12% (inactive) in [9]; 43.8% (inactive) and 45.1% (inactive) in assay [10]; 36.9% (inactive) and 7.35% (active) in [11]; 15.3% (inactive) and 14.6% (inactive) in assay [12]. The growth in assay [13] is 8.95% (active) and -2.39% (active); in assay [14], 53.3% (inactive) and 8.41% (active); in assay [15] it was 30.3% (inactive) and 31.2% (inactive); in [16], 34.5% (inactive) and -23.4% (active); in assay [17] it was -5.52% (active); in assay [18], 17.8% (inactive). Further, in assay [19], the growth was 4.27% (active) and -8.37% (active).
For `CC(CN=Cc1ccccc1O)N=Cc1ccccc1O` (stereo unspecified), the growth in assay [1] was 105% (inactive) and 97.2% (inactive); in assay [2], 115% (inactive) and 110% (inactive); in assay [3] it was 104% (inactive) and 82.4% (inactive); in [4], 96.1% (inactive) and 101% (inactive); in [5], 96.6% (inactive) and 104% (inactive); in assay [6] it was 96% (inactive) and 95.8% (inactive). For the same compound, the growth in [7] is 102% (inactive) and 106% (inactive); in assay [8], 107% (inactive) and 105% (inactive); in assay [9], 101% (inactive) and 88.8% (inactive); in [10], 117% (inactive) and 102% (inactive); in assay [11] it was 154% (inactive) and 102% (inactive); in [12], 102% (inactive) and 111% (inactive). Besides, the growth in [13] is 90.4% (inactive) and 98.7% (inactive); in assay [20], 107% (inactive) and 80.3% (inactive); in assay [14], 110% (inactive) and 106% (inactive); in assay [15], 103% (inactive) and 93.8% (inactive); in assay [17], 121% (inactive) and 105% (inactive); in assay [18] it was 92.3% (inactive) and 96.2% (inactive). Moreover, the growth in [19] is 120% (inactive) and 93.3% (inactive).
Turning to `CCCCCCCCCCCCCCCc1cc(O)ccc1N`, the growth in assay [1] was 89.4% (inactive) and 75.6% (inactive); in [2] it was 105% (inactive) and 107% (inactive); in assay [3] it was 63.5% (inactive) and 30.1% (inactive); in assay [4], 96.8% (inactive) and 118% (inactive); in assay [5] it was 68.1% (inactive) and 81.1% (inactive); in assay [6], 34.6% (inactive) and 22.2% (inactive). The growth in assay [7] was 100% (inactive) and 78.6% (inactive); in assay [8], 84.3% (inactive); in assay [9] it was 34.5% (inactive) and -35.1% (active); in [10], 106% (inactive) and 103% (inactive); in assay [11], 105% (inactive) and 106% (inactive); in assay [12], 86.6% (inactive) and 85.6% (inactive). Besides, the growth was 51.2% (inactive) and 62.2% (inactive) in [13]; -59.8% (active) and 20.5% (inactive) in [20]; 123% (inactive) and 98.3% (inactive) in assay [14]; 90% (inactive) and 76.8% (inactive) in assay [15]; 133% (inactive) and 122% (inactive) in assay [17]; 5.23% (active) and -6.89% (active) in [18]. In [19], the growth is -1.13% (active) and -2.69% (active).
For `CCOc1ccc(Nc2c3ccccc3nc3ccccc23)cc1`, the growth in assay [1] is 91.1% (inactive) and 17.4% (inactive) and 22% (inactive); in assay [2], 98% (inactive) and 4.3% (active) and 10.5% (inactive); in [3], 77.1% (inactive) and 38.2% (inactive) and 21.5% (inactive); in [4] it was 91.1% (inactive) and 44.3% (inactive) and 35.2% (inactive); in assay [5], 86% (inactive) and 21.4% (inactive) and 28.1% (inactive); in [6] it was 90.6% (inactive) and 25.6% (inactive) and 39.5% (inactive). The growth in assay [7] was 80.6% (inactive) and -65.9% (active) and 0.799% (active); in [8], 84.8% (inactive) and 18.9% (inactive) and 31.8% (inactive); in assay [9], 94.5% (inactive) and 3.66% (active) and 11.5% (inactive); in assay [10] it was 106% (inactive) and 46.8% (inactive) and 66.1% (inactive); in assay [11], 104% (inactive) and 34% (inactive) and 72.1% (inactive); in assay [12], 42.8% (inactive) and 42.1% (inactive). In addition, the growth in assay [13] is 81.8% (inactive) and 20.6% (inactive) and 27.6% (inactive); in assay [14] it was 93.3% (inactive) and 35.1% (inactive) and 32.7% (inactive); in assay [15] it was 84.9% (inactive) and -30.4% (active) and 6.25% (active); in assay [16], 91.3% (inactive) and 6.56% (active) and -17% (active); in assay [17], 73.5% (inactive) and 35.5% (inactive) and 72.8% (inactive); in assay [18], 99.8% (inactive) and 12.4% (inactive) and 4.91% (active). In assay [19], the growth is 89.9% (inactive) and -2.2% (active) and -10.9% (active).
For the compound `NC(=S)NN=C1CCC(C2CCCCC2)CC1` (stereo unspecified), the growth in [1] is 61.9% (inactive) and 66.1% (inactive); in [2] it was 90% (inactive) and 79.7% (inactive); in [3], 76.4% (inactive) and 92.8% (inactive); in [4] it was 96% (inactive) and 102% (inactive); in assay [5] it was 93.7% (inactive) and 95.1% (inactive); in [6], 89% (inactive) and 74.1% (inactive). Also, the growth is 87.3% (inactive) and 87.8% (inactive) in assay [7]; 79.6% (inactive) and 88.3% (inactive) in assay [8]; 99.8% (inactive) in [9]; 91.5% (inactive) and 110% (inactive) in assay [10]; 96% (inactive) and 90.2% (inactive) in assay [11]; 78.9% (inactive) and 82.6% (inactive) in assay [12]. In addition, the growth was 82.3% (inactive) and 82.5% (inactive) in assay [13]; 69.3% (inactive) and 45.9% (inactive) in assay [20]; 100% (inactive) and 98.8% (inactive) in assay [15]; 88.2% (inactive) in assay [17]; 81.1% (inactive) and 92% (inactive) in assay [18]; 81.4% (inactive) and 73.3% (inactive) in assay [19].
As for `CCOC(=O)Nc1ccc2c(c1)/C(=N\NC(N)=S)c1ccccc1-2`, the growth in [1] is 22.1% (inactive) and 38.2% (inactive); in [2] it was 29.6% (inactive) and 25.8% (inactive); in [3], 70.2% (inactive) and 66.4% (inactive); in assay [4] it was 78.4% (inactive) and 75.3% (inactive); in [5], 52.6% (inactive) and 48.8% (inactive); in assay [6] it was 42.5% (inactive) and 90.9% (inactive). The growth is 38.1% (inactive) and 44.2% (inactive) in [7]; 37.3% (inactive) and 51.3% (inactive) in [8]; 54.4% (inactive) and 58.4% (inactive) in assay [9]; 50% (inactive) and 75.4% (inactive) in assay [10]; 70.1% (inactive) and 93.2% (inactive) in assay [11]; 68.3% (inactive) and 70.8% (inactive) in assay [12]. For the same compound, the growth was 73.3% (inactive) and 71.9% (inactive) in assay [13]; 68% (inactive) and 82.5% (inactive) in [20]; 82.2% (inactive) and 107% (inactive) in assay [14]; 56.8% (inactive) and 68.7% (inactive) in assay [15]; 46.6% (inactive) and 65.5% (inactive) in [17]; 19.9% (inactive) and 27.8% (inactive) in assay [18]. Moreover, in assay [19], the growth is 46% (inactive) and 41.8% (inactive).
